Test results as given in article PMC12670160, “A drug-repurposing screen of FDA- and EMA-approved drugs identifies two NF-κB inhibitors active against eumycetoma” (Journal of Antimicrobial Chemotherapy, 2025).

The compounds below were run on M. mycetomatis strain mm55. Settings: primary screen, metabolic activity vs growth control; 96 h, 2 µM; inhibitor.
Set-up: species or system Madurella mycetomatis MM55 hyphae; CellTiter-Glo 3D luminescence viability of fungal hyphae, single-point 2 uM library screen, per cent of growth control
Method: To determine the in vitro susceptibility of M. mycetomatis to the compounds, a hyphal inoculum was prepared as described elsewhere.[19] This M. mycetomatis hyphal suspension (60 µL) was added to each of the wells in the 384-well plate, leading to a final testing concentration of 2 µM per compound. Each plate also contained a growth control (60 µL of M. mycetomatis hyphal suspension, plus 0.6 µL of DMSO) and a negative control (60 µL of culture medium, plus 0.6 µL of DMSO). Plates were then incubated for 4 days at 37°C, after which 30 µL of CellTiter-Glo 3D Cell Viability reagent was added to every well.[19] After 25 min of incubation at room temperature, the luminescence was measured with a CytoFluor Series 4000 luminometer (PerSeptive Biosystems, Framingham, MA, USA). To determine the metabolic activity, the following formula was used: where, GC is growth control and NC is negative control. The luminescence measured for the GC is considered as 100% metabolic activity. The luminescence for the NC is considered as 0% metabolic activity. […] The Oncode Drug Repurposing library was based on the drug repurposing library from the Drug Repurposing Hub of the Broad Institute and recreated by the Oncode institute.[13] The library contained 5631 drugs.[18] […]

Structure (SMILES) | % viability [%]
C[C@]12CC[C@@H]3c4ccc(OC(=O)N(CCCl)CCCl)cc4CC[C@H]3[C@@H]1CC[C@@H]2OP(=O)(O)O [ONC0003506, estramustine phosphatena] | 76.07
C[N+]1(C)CCc2cc3c(cc2[C@H]1[C@@H]1OC(=O)c2c1ccc1c2OCO1)OCO3 [ONC0000006, bicucullinemethochloride] | 85.19
